From PubChem BioAssay come the findings set out here.

Activity calls are given as the source filed them.

Test [1] deals with Plasmodium falciparum Sir2 (PF13_0152, Sir2A). Nature of the test: Plasmodium falciparum Sir2A binding compounds – biochemical, small-molecule microarray, 635 nm fluorescence, primary screen (AID 1098).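 Also: score merges spot fluorescence intensity with its signal-to-noise ratio.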 The settings on record: fluorescence 635 nm, higher = more signal.
Test [2] is described as follows: probe aDKK1 binding to arrayed compounds – biochemical, biotinylated probe, 635/667 nm fluorescence, primary screen (AID 1099).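 Also: score merges 667nm spot fluorescence with signal to noise across triplicate slides.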 Conditions: small-molecule microarray, higher = more signal.
The nature of test [3]: probe aCHRDL2 binding to arrayed compounds – biochemical, biotinylated probe, 635/667 nm fluorescence, primary screen (AID 1100). Conditions: small-molecule microarray, higher = more signal.
Test [4] can be described thus: change in splice reporter luminescence, either direction, cell-based, HEK293, spliceosome inhibition project, primary screen (AID 1101).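 Also: HEK293 cells carrying a splicing-competent luciferase reporter gene; test concentration not given here.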 The settings on record: HEK293 splicing luciferase reporter, 24 h, higher = more signal, called active from +8 up or from −8 down. For orientation: In a reporter assay the amount or activity of a reporter protein is the signal.
Test [5] concerns the target Fibroblast growth factor 10 (Homo sapiens) (UniProt O15520). Nature of the test: compounds binding fibroblast growth factor 10 – biochemical, small-molecule microarray, 635 nm fluorescence, primary screen (AID 1102). Conditions: FGF10 binding, fluorescence 635 nm, higher = more signal.
Test [6] concerns glycogen synthase kinase-3 (GSK3A per assay name; protocol says GSK3B). In words: compounds binding glycogen synthase kinase-3 – biochemical, small-molecule microarray, 635 nm fluorescence, GSK3A, primary screen (AID 1103). Also: the record names both GSK3A and GSK3B. Conditions: fluorescence 635 nm, higher = more signal.
Test [7] has as its target Epidermal growth factor receptor (Homo sapiens) (UniProt P00533). Nature of the test: compounds binding epidermal growth factor receptor – biochemical, small-molecule microarray, 635 nm fluorescence, primary screen (AID 1104).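 Also: score merges 667 nm emission intensity with spot signal to noise over triplicate slides.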 The settings on record: EGFR binding, higher = more signal.
Test [8] addresses Follistatin-related protein 3 (Homo sapiens) (UniProt O95633). In words: compounds binding follistatin-related protein 3 – biochemical, small-molecule microarray, 635 nm fluorescence, primary screen (AID 1105).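 Also: score merges emission near 667 nm and signal to noise per printed spot across three slides.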 The settings on record: FSTL3 binding, higher = more signal.
Test [9] concerns the target Dickkopf-related protein 1 (Homo sapiens) (UniProt O94907). Nature of the test: small molecules binding DKK1 protein – biochemical, small-molecule microarray, 635 nm fluorescence scan, primary screen (AID 1106).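 Also: score merges emission near 667 nm with signal to noise over three replicate slides.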 Conditions: higher = more signal.
Test [10] relates to Inhibin beta A chain (activin A). In words: small molecules binding activin A – biochemical, small-molecule microarray, 635 nm fluorescence scan, primary screen (AID 1107).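 Also: mouse activin A protein probed at 4.33 µg/mL on printed slides; score merges bound-protein fluorescence near 667 nm with spot signal-to-noise.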 The settings on record: INHBA, higher = more signal.
The subject of test [11] is Human papillomavirus type 1a protein E7 (residues 44-93). In words: small molecules binding HPV E7 44-93 – biochemical, small-molecule microarray, residues 44-93, 635 nm fluorescence, primary screen (AID 1108).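 Also: E7 fragment applied at 1 µg/mL in TBST for 1 h at 4 C; score combines spot fluorescence with its signal to noise ratio.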 Conditions: fluorescence 635 nm, higher = more signal.
Test [12] is described as follows: hepatitis C replication reporter changes, two-sided – Huh7 cells, luciferase reporter, HCV replication inhibitor project, primary screen (AID 1109).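 Also: huh7 hepatoma cells harbouring a luciferase neomycin HCV replicon reporter; luciferase luminescence as measure of HCV replicon replication; test concentration not given here.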 The settings on record: Huh7 HCV replicon luciferase reporter, 48 h; higher = more signal.
The target in test [13] is Left-right determination factor 2 (Homo sapiens) (UniProt O00292). In words: small molecules binding LEFTY2 protein – biochemical, small-molecule microarray, 635 nm fluorescence scan, primary screen (AID 1110). The settings on record: higher = more signal.
Test [14] has as its target Calmodulin-1 (Homo sapiens) (UniProt P0DP23). Nature of the test: small molecules binding calmodulin-1 with EGTA – biochemical, small-molecule microarray, Cy5-labelled CALM1, profiling panel (AID 1111).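 Also: labelled calmodulin applied in Tris saline Tween buffer holding calcium plus EGTA and DTT.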 The settings on record: Cy5-CALM1 binding fluorescence, higher = more signal.
Test [15] shares this target. Nature of the test: small molecules binding Ca-loaded calmodulin-1 – biochemical, small-molecule microarray, Cy5-labelled CALM1, plus calcium, artefact control for SMM control-protein annotation, profiling panel (AID 1112).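 Also: score merges spot fluorescence with signal to noise from triplicate slides.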 The settings on record: Cy5-CALM1 binding fluorescence, higher = more signal.
The nature of test [16]: probe aWnt5a binding to arrayed compounds – biochemical, biotinylated probe, 635/667 nm fluorescence, primary screen (AID 1113).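 Also: score merges 667 nm fluorescence intensity with signal-to-noise per printed feature.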 Conditions: small-molecule microarray, higher = more signal.
Test [17] is described as follows: probe aShh binding to arrayed compounds – biochemical, biotinylated probe, 635/667 nm fluorescence, primary screen (AID 1114).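 Also: probe is biotin-labelled aShh protein from a stem cell growth factor screen; measures binding of labelled protein to compounds printed on the slide; score merges feature fluorescence at 667 nm with signal-to-noise.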 Conditions: small-molecule microarray, higher = more signal.
Test [18] can be described thus: probe aNog binding to arrayed compounds – biochemical, biotinylated probe, 635/667 nm fluorescence, primary screen (AID 1115).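 Also: probe is biotinylated aNog protein used at 0.15 µg/mL for 1 h at 4 C; z-score combines 667 nm fluorescence of each spot with its signal to noise.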 The settings on record: small-molecule microarray, higher = more signal.
Test [19] concerns the target Torsin-1A-interacting protein 1 (Homo sapiens) (UniProt Q5JTV8). Nature of the test: compound microarray binding of lysate hLAP1 – cell lysate, small-molecule microarray, COS7 lysate, 635/667 nm fluorescence, primary screen (AID 1116). The settings on record: 635 nm fluorescence, higher = more signal.
Test [20] has as its target Alpha-bungarotoxin (Bungarus multicinctus) (UniProt P60615). Nature of the test: compounds binding labelled alpha-BTX control protein – biochemical, small-molecule microarray, Alexa647 label, 635/667 nm fluorescence, artefact control for SMM control protein annotation, profiling panel (AID 1117). Conditions: alpha-BTX-A647 binding fluorescence, higher = more signal.

Chain of Alpha-bungarotoxin (Bungarus multicinctus) (P60615 whole entry, looked up): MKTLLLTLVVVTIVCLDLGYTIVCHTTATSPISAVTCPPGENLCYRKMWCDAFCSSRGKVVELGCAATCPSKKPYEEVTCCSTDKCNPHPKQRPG
Chain of Dickkopf-related protein 1 (Homo sapiens) (O94907 whole entry, looked up): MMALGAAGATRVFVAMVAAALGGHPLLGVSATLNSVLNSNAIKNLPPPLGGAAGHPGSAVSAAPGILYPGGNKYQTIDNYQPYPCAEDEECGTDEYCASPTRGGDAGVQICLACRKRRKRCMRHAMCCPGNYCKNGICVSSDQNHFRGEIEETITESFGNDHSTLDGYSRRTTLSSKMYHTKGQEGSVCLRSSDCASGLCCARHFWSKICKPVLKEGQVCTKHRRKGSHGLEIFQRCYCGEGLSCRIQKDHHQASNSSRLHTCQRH
Chain of Torsin-1A-interacting protein 1 (Homo sapiens) (Q5JTV8 whole entry, looked up): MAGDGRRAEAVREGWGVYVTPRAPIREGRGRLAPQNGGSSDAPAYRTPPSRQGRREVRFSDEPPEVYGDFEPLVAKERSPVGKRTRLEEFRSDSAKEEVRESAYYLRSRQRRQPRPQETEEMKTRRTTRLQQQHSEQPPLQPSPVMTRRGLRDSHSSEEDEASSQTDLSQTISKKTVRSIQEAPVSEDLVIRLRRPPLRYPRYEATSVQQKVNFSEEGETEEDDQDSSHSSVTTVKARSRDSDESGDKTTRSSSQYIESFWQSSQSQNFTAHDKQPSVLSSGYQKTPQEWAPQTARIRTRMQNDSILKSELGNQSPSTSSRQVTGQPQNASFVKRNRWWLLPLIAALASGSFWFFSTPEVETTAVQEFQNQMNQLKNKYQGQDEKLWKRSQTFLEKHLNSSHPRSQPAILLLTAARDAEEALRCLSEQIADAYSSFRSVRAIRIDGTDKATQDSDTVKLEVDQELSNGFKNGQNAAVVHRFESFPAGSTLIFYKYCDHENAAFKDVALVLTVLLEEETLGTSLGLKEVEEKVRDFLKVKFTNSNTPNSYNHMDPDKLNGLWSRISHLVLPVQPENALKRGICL
Chain of Epidermal growth factor receptor (Homo sapiens) (P00533 whole entry, looked up): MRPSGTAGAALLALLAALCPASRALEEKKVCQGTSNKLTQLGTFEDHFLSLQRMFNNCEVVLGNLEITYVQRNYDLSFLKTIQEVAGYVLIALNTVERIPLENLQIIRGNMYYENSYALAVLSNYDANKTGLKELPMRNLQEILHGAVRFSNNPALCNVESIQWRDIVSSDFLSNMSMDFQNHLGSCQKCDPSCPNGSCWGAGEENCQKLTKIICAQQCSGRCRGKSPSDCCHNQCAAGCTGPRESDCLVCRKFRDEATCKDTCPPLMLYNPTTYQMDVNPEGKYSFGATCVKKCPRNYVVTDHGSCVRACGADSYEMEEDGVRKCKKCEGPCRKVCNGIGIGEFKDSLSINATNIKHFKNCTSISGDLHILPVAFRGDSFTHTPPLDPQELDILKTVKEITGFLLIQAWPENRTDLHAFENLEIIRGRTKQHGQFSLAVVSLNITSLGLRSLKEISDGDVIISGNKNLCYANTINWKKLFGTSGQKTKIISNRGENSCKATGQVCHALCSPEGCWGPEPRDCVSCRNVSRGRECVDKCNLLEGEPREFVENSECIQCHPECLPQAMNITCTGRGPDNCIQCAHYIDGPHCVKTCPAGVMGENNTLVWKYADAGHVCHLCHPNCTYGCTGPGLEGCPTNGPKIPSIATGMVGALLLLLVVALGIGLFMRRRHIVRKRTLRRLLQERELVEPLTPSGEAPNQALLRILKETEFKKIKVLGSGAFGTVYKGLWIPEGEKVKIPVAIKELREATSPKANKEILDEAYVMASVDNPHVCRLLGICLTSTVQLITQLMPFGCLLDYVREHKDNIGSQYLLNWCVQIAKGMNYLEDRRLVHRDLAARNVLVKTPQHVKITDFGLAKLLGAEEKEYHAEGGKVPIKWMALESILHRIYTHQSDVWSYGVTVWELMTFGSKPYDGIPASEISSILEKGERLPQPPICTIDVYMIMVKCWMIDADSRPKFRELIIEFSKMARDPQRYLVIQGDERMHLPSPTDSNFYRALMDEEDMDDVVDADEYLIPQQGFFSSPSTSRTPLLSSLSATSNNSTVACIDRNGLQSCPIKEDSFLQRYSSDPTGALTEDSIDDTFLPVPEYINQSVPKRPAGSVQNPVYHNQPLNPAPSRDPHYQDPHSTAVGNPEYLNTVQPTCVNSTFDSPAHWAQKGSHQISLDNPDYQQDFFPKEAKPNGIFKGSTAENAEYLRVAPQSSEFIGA
Chain of Follistatin-related protein 3 (Homo sapiens) (O95633 whole entry, looked up): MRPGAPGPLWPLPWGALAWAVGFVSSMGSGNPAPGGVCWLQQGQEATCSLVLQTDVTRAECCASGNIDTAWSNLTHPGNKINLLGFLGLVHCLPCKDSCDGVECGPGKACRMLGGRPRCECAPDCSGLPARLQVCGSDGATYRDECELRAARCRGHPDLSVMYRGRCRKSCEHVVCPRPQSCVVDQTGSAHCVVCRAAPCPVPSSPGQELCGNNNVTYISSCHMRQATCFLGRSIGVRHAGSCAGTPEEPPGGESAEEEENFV
Chain of Fibroblast growth factor 10 (Homo sapiens) (O15520 whole entry, looked up): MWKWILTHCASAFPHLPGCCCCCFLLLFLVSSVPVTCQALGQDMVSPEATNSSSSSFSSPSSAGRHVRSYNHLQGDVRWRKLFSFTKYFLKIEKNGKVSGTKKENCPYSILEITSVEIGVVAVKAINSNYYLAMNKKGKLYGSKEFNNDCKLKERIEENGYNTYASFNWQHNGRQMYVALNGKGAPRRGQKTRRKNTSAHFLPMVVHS
Chain of Left-right determination factor 2 (Homo sapiens) (O00292 whole entry, looked up): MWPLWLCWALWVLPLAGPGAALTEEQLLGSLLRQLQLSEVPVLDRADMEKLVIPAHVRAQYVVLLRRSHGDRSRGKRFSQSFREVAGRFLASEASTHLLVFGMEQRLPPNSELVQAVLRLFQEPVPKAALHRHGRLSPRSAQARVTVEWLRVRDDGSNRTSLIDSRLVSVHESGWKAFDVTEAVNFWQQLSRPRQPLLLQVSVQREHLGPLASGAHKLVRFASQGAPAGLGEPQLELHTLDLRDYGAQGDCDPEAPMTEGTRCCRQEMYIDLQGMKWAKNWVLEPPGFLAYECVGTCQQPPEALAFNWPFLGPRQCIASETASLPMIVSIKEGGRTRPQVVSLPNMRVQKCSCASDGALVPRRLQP

In the case of `CS(=O)(=O)CCOC(=O)C1=CC(CCCO)=CC(C2CC2)N(Cc2cccc(OC(F)(F)F)c2)C=C1C(=O)OCCS(C)(=O)=O` (stereo not given), the composite z-score in test [1] is 1.09; in test [2], 0.0231; in test [3], -0.0768; in test [5] it was 0.039; in test [6], 0.306; in test [7], -0.0252. The composite z-score in test [8] was 0.054; in [9] it was -0.325; in [10] it was 0.911; in test [11] it was 1.3; in test [13] it was -0.022; in test [14], 0.238. The composite z-score in test [15] was 0.478; in [16] it was -0.0643; in test [17], -0.0243; in test [18] it was 0.576; in test [19], 1.9; in [20] it was 0.0358. For the same compound, the z-score in test [4] is 0.155 (inactive); in test [12], -1.63.

With `COCCOC(=O)N1C(=O)[C@@]2(c3cc(C#CCCO)ccc31)[C@H](C(N)=O)[C@H]1C(=O)O[C@H](c3ccccc3)[C@H](c3ccccc3)N1[C@@H]2c1ccc(OCCO)cc1`, the composite z-score in [1] was determined as 1.44; in test [2], 0.209; in test [3], 0.415; in [5], 1.25; in test [6] it was 1.23; in [7], 0.808. In addition, the composite z-score came to 1.14 in test [8]; 0.616 in [9]; 0.914 in test [10]; 1.28 in [11]; 0.957 in [13]; 1.1 in test [14]. The composite z-score is -0.351 in test [15]; -0.0303 in [16]; 0.0253 in test [17]; -0.371 in [18]; 1.46 in test [19]; 0.787 in test [20]. Also, the z-score in test [4] was 0.475 (inactive); in test [12], -1.14.

Regarding `C=C/C=C/[C@@H]1C(=C)CN([C@@H](Cc2ccccc2)C(=O)OC)[C@H]1[C@@H](O)Cc1ccccc1`, the composite z-score in test [1] is 0.742; in test [2] it was -0.369; in test [3], -0.186; in [5], 0.716; in test [6], 0.754; in test [7] it was -0.08. Further, the composite z-score in test [8] was 0.509; in test [9], 0.473; in test [10], 1.2; in test [11], 1.17; in [13], 0.201; in [14], 0.241. For the same compound, the composite z-score in test [15] is -0.547; in [16], -0.107; in test [17] it was -0.138; in test [18], 0.0924; in [19], 0.309; in [20], 0.325. Also, the z-score in [4] was 0.844 (inactive); in test [12], -0.622.

As to `O=c1cccc(-c2ccc(F)cc2)o1`, the composite z-score in test [1] was 0.347; in [2], 0.328; in test [3], -0.3; in test [5], 0.948; in test [6], 0.716; in test [7] it was 0.444. Besides, the composite z-score was 0.74 in test [8]; 0.399 in [9]; 0.457 in test [10]; -0.399 in [11]; 0.55 in test [13]; -0.236 in test [14]. Moreover, the composite z-score in [15] is -0.33; in [16], -0.1; in [17], 0.216; in [18], 0.0416; in test [19] it was -0.184; in test [20], 0.241. Also, the z-score in test [4] is 0.362 (inactive); in test [12] it was -0.228.

`[N-]=[N+]=NCc1ccccc1[C@@H]1OC(c2ccc(OCCCO)cc2)=N[C@]1(Cc1ccccc1)C(=O)NCCN1CCOCC1`: the composite z-score in test [1] was 1.03; in [2] it was 0.657; in test [3] it was 0.58; in test [5], 0.868; in test [6], 0.616; in test [7], -0.102. Besides, the composite z-score in test [8] is 0.567; in test [9] it was -0.383; in test [10] it was 0.798; in test [11], 1.42; in test [13], 0.133; in [14], 1.2. Also, the composite z-score in [15] stood at 0.558; in test [16], 0.0825; in test [17] it was 0.1; in [18] it was 0.684; in test [19], 0.946; in test [20], 0.63. The z-score in [4] is 0.0496 (inactive); in test [12], -2.37.

For `CCOC(=O)C[C@H]1[C@H](OC(=O)c2ccc(-c3ccccc3)cc2)[C@@H](NC(=O)Cc2ccc(OC)cc2)c2cc(OCCCO)ccc2N1C(=O)Cc1ccc(OC)cc1`, the composite z-score in test [1] is 0.064; in [2] it was 0.288; in [3], 0.723; in test [5], 0.244; in test [6], -0.602; in test [7] it was 0.0599. Also, the composite z-score in [8] is -0.0955; in test [9], -0.276; in [10], 0.38; in test [11] it was 0.102; in [13], -0.0069; in test [14], 0.655. The composite z-score is 0.767 in test [15]; -0.0114 in [16]; 0.0952 in test [17]; 0.0759 in test [18]; 0.456 in test [19]; 0.913 in test [20]. Moreover, the values for the z-score in [4] and in test [12] were -0.0344 (inactive) and -0.261, respectively.
